A short description of assay [1]: qHTS assay for small molecule agonists of the antioxidant response element (ARE) signaling pathway (AID 651741; active means well fitted activation curve with a large enough effect in the signal ratio; the % refers to the signal ratio; further: potency means the concentration at half of the fitted maximal effect). The settings on record: HepG2 ARE-bla reporter, beta-lactamase FRET ratio, 16 h; series mostly up to 96 µM. The method, boiled down:
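CellSensor ARE-bla HepG2 cells (2,000/well) carrying ARE-driven beta-lactamase, exposed 16 h at 37 C. LiveBLAzer B/G FRET substrate added for 2 h at room temperature; fluorescence intensity read.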
(In qHTS, concentration-response curves come from the screen itself.)

The nature of assay [2]: qHTS assay for small molecule activators of the p53 signaling pathway (AID 651743; active means well fitted activation curve with a large enough effect in the signal ratio, not every such curve was filed as active; the % refers to the signal ratio; further: % of control where 0% means no effect). Conditions: HCT-116 p53RE-bla, beta-lactamase FRET ratio, 16 h; activation: stronger effect = higher value. The method in brief:
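p53RE-bla HCT-116 cells carrying a beta-lactamase reporter under p53 response elements were exposed to compounds for 16 hours at 37 C. Reporter activity read as fluorescence after 2 hours at room temperature with LiveBLAzer B/G FRET substrate.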

The nature of assay [3]: qHTS assay for small molecule disruptors of the mitochondrial membrane potential - 1 hr assay (AID 651754; calls by dose curve; further: potency means the concentration at half of the fitted maximal effect; nearly all actives have a fitted effect of over 35% in size). The settings on record: series mostly up to 92.2 µM. The method, boiled down:
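HepG2, 2,000 cells/well, overnight attachment; cpd or DMSO 1 hr, 37C/5% CO2; Mito-MPS dye 30 min, 37C; fluorescence monomer (490/535) and aggregate (540/590).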

Assay [4] can be described thus: qHTS assay for small molecule disruptors of the mitochondrial membrane potential - 5 hr assay (AID 651755; calls by dose curve; further: potency means the concentration at half of the fitted maximal effect; nearly all actives have a fitted effect of over 40% in size). The settings on record: JC-1-type ratio dye; series mostly up to 92.2 µM. The method in brief:
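HepG2 cells (2,000/well), attached overnight, exposed to compound 5 hr at 37C, then Mito-MPS dye 30 min. Fluorescence read for monomers (490/535 nm) and aggregates (540/590 nm).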

Assay [5] has as its target Peroxisome proliferator-activated receptor alpha (Homo sapiens) (UniProt Q07869). Kind of assay: qHTS assay for small molecule agonists of the peroxisome proliferator-activated receptor alpha (PPARalpha) signaling pathway (AID 651778). Further: % of control where 0% means no effect. Conditions: PathHunter PPARalpha complementation, chemiluminescence, 6 h; max response: stronger effect = higher value. The method in brief:
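Enzyme-fragment complementation assay in which ligand-bound PPARalpha translocates and forms an active enzyme that generates chemiluminescence. Cells were plated overnight, exposed to compound for 6 hr at 37 C, and then given detection reagent for 60 min at room temperature.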

Assay [6] addresses Nuclear receptor ROR-gamma (Homo sapiens) (UniProt P51449). Kind of assay: qHTS assay for small molecule antagonists of the retinoid-related orphan receptor gamma (ROR-gamma) signaling pathway (AID 651802). Further: nearly all actives have a fitted effect of over 60% in size. Further: potency means the concentration at half of the fitted maximal effect. Conditions: ROR-gamma antagonist cell reporter assay; series mostly up to 92.2 µM. The method in brief: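 CHO, TET-inducible ROR + RORE-LUC reporter, 1536-well qHTS. Compound pinned, doxycycline added, 16hr 37C/5% CO2. ONE-Glo, 30 min RT, luminescence; signal drop scored as antagonism.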

For assay [7], the target named is Tumor necrosis factor (Homo sapiens) (UniProt P01375). Description: qHTS assay to identify small molecules that stimulate Tumor Necrosis Factor-alpha (TNF-alpha) secretion (AID 651757; active means well fitted curve in the direction sought with a large enough effect in the signal ratio; the % refers to the signal ratio; further: 0% is about no effect). The settings on record: Human cells, HTRF 665/615 ratio; series mostly up to 92.2 µM. The method, boiled down:
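Read-out is HTRF, a TR-FRET sandwich of cryptate- and XL665-labeled anti-TNF-alpha antibodies detecting cytokine secreted by THP-1 cells. Cells had been incubated with test compounds at 37 C for 17 hrs beforehand.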

Assay [8] in a line: qHTS assay to identify small molecules that stimulate interleukin-8 (IL-8) secretion (AID 651758; active means well fitted activation curve with a large enough effect in the signal ratio; the % refers to the signal ratio; further: potency means the concentration at half of the fitted maximal effect; on activation: 0% is about no effect). Conditions: HTRF ratio (665/615); series mostly up to 92.2 µM. The method in brief:
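THP-1 cells (2000/well) exposed to compound 16 h at 37 C; secreted IL-8 then detected by HTRF with cryptate- and XL665-labelled anti-IL-8 antibody pair after 1-3 h at room temperature.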

Assay [9] in a line: qHTS assay for environmental chemicals that activate the Aryl hydrocarbon Receptor (AhR) signaling pathway (AID 651777). Further: % of control where 0% means no effect; nearly all actives have a fitted effect of over 15% in size. The settings on record: 1A2-DRE human hepatoma cells, luciferase, 24 h; activation: stronger effect = higher value. The method, boiled down:
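Induction of CYP1A2 transcription through AhR is detected by luciferase in 1A2-DRE hepatoma cells. Compounds or DMSO act for 24 hr at 37 C before a 30 min One-Glo step at room temperature.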

Assay [10] in a line: qHTS assay for small molecule activators of the nuclear factor-kappa B (NF-kB) signaling pathway (AID 651749; active means well fitted activation curve with a large enough effect in the signal ratio; the % refers to the signal ratio; further: % of control where 0% means no effect). The settings on record: NF-kB-bla ME-180 cells, beta-lactamase FRET ratio, 16 h; stronger effect = higher value. The method, boiled down: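 NF-kB-bla ME-180 cells carrying a beta-lactamase reporter under an NF-kB response element, 2,000 cells/well, exposed to compound for 16 hr at 37C; FRET-based beta-lactamase fluorescence read-out of pathway activation.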

Assay [11] in a line: qHTS Assay for Identification of Small Molecule Antagonists for NFkB Signaling Pathway. (AID 624479; calls by dose curve;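 further: pathway stimulated with TNF alpha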; further: potency means the concentration at half of the fitted maximal effect). The settings on record: NFkB pathway reporter cell assay, antagonist mode; series mostly up to 38.3 µM.
Assay [12] is described as follows: Cell Proliferation Assay against the TMD8 Cell Line (AID 651645).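 Further: cells exposed to compound for 48 h before reading.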 Conditions: TMD8 DLBCL cell line proliferation/viability; at 46.1 µM (top of the series). The method in brief: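 Seed log-phase TMD8 cells in RPMI containing 5% FBS, add compounds at once, incubate 48 hours at 37C. Equilibrate to room temperature, add CellTiter-Glo, read luminescence after 15 minutes and express relative to DMSO and bortezomib controls.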

Assay [13] in a line: Cell Proliferation Assay against the HBL1 Cell Line (AID 651646).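 Further: cells exposed to compound for 48 h before reading.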 Conditions: HBL1 DLBCL cells; at 46.1 µM (top of the series). The method, boiled down: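 HBL1 ABC DLBCL cells, 500/well in RPMI with 5% FBS, treated for 48 h at 37C. Viability read by CellTiter-Glo luminescence, normalized to DMSO as 100% and 9.2 uM bortezomib as 0%.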
Assay [14] in a line: Cytotoxicity counterscreen for NFkB agonists and antagonists (AID 624476). Further: on the % scale 0 is the no-effect control and ±100 the full control effect. Conditions: NFkB reporter cell line viability counterscreen; series mostly up to 46.1 µM.
Assay [15] in a line: Cell Proliferation Assay against the TMD8 Cell Line (Caspase readout at 16 hrs) (AID 651712). Further: potency means the concentration at half of the fitted maximal effect. Conditions: TMD8 lymphoma cells, caspase activation luminescence; series mostly up to 46.1 µM. The method, boiled down: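 TMD8 cells in RPMI with 5% FBS were treated with compound for 16 h at 37 C, then caspase 3/7 activation was read by Caspase-Glo luminescence. Percent activity was scaled to DMSO (0%) and 9.2 uM bortezomib final (100%).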

A short description of assay [16]: Cell Proliferation Assay against the TMD8 Cell Line (Caspase readout at 8 hrs) (AID 651713). Conditions: TMD8 lymphoma cells, caspase activation luminescence; series mostly up to 46.1 µM. The method, boiled down: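 Seed log-phase TMD8 cells, add compound by pin tool, incubate 8 h at 37C under 5% CO2, equilibrate to room temperature, add Caspase-Glo, wait 15 min, read luminescence; percent activity uses DMSO and 9.2 uM bortezomib controls.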

The structures appear in SMILES notation. Values joined by “and” are separate entries in the source; they are usually repeats but may differ in a detail not shown here. Equal values may be shown once. Results filed as inconclusive are left out. Active and inactive are the calls of the source. Unless noted, the call rests on the fitted dose curve; in most records, active means well fitted curve in the direction sought with a large enough effect; inconclusive means small, poorly fitted or top-dose-only effect, or another doubt; inactive means no such curve, though single readings can be large; an effect the other way counts as inactive or inconclusive.

Chain of Nuclear receptor ROR-gamma (Homo sapiens) (P51449 whole entry, looked up): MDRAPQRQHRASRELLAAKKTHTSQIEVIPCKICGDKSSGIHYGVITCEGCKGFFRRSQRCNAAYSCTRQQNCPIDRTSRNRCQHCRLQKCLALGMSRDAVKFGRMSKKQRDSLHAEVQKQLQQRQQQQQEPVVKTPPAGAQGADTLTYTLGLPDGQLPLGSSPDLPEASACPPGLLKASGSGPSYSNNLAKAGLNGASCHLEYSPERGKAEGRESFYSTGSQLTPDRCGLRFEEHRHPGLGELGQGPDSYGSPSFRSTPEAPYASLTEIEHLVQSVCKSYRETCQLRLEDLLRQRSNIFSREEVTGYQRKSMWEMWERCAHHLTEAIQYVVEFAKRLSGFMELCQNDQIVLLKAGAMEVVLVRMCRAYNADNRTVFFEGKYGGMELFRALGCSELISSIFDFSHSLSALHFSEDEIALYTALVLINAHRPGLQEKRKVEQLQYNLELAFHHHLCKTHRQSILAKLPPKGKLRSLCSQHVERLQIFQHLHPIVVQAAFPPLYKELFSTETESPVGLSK
Chain of Peroxisome proliferator-activated receptor alpha (Homo sapiens) (Q07869 whole entry, looked up, the tested form may be a part): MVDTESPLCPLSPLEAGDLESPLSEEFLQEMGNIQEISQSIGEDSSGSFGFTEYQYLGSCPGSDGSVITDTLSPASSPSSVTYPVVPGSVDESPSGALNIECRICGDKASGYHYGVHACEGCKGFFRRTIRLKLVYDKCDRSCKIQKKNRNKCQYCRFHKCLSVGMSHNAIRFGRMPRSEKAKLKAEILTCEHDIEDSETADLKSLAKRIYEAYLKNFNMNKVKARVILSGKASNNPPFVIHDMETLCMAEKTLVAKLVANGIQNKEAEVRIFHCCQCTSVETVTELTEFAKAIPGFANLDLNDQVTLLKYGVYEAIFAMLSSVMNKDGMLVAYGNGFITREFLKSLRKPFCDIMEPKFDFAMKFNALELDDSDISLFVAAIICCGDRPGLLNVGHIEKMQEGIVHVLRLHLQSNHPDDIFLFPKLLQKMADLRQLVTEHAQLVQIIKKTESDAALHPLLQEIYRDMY
Chain of Tumor necrosis factor (Homo sapiens) (P01375 whole entry, looked up): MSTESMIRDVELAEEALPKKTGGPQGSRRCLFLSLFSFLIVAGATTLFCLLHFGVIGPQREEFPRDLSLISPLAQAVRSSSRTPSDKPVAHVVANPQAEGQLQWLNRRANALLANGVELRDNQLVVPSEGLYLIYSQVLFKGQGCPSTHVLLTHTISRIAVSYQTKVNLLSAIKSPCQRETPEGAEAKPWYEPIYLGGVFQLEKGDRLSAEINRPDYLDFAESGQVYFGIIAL

On to `c1ccc2c(c1)Nc1ccccc1S2`, for which the figures for the Potency in [1], in assay [3] and in assay [4] were 54.5 µM (active), 42.2 µM (active) and 66.8 µM (active), respectively. In assay [2], the activation is 4.3% (inactive) and -2.32% (inactive). For the same molecule, the max response in assay [5] was -1.15% (inactive) and -1.18% (inactive). In assay [6], the Potency entry was “inactive”.

For the molecule `Oc1ccccc1-c1ccccc1`, in assay [1], the Potency was 54.5 µM (active) and 398 µM (active) and 30.6 µM (active). Also, the activation in assay [2] is -2.94% (inactive) and -3.63% (inactive) and -0.39% (inactive); in assay [9], 0.277% (inactive) [middle of 4 runs]. For the same molecule, the result in assay [7] was inactive. Besides, the Potency result in assay [8] and in assay [6] was “inactive” each time. For the same molecule, the max response in [5] is -2.25% (inactive) and -0.4% (inactive) and 12.1% (inactive).

On to `O=c1oc2ccccc2c(O)c1C(CC(O)c1ccc(-c2ccc(Br)cc2)cc1)c1ccccc1` (stereo not given), for which the Potency in assay [1] was 27.3 µM (active). Moreover, the activation in [10] was -6.71% (inactive); in [9], -0.116% (inactive). The max response in assay [5] is -1.05% (inactive).

For `CC(C)C(=O)Nc1ccc([N+](=O)[O-])c(C(F)(F)F)c1`, the Potency in [1] was 61.1 µM (active) and 66.8 µM (active); in assay [3], 42.2 µM (active); in assay [4] it was 42.2 µM (active); in assay [6] it was 23.7 µM (active).

For the molecule `O=c1c(O)c(-c2ccc(O)c(O)c2)oc2cc(O)cc(O)c12`, in assay [11], the Potency was 14.9 µM (active). Moreover, in assay [12], the viability (% of control) came out at 46.1%. Moreover, in [13], the viability, percent of control was 56.5%.

`Clc1ccc(COC(Cn2ccnc2)c2ccc(Cl)cc2Cl)cc1` (stereo not given): the result in [7] was inactive. Besides, the max response in assay [5] was -5.88% (inactive).

As for `CNC(=O)N1N=C(c2ccc(N)cc2)c2cc3c(cc2CC1C)OCO3` (stereo not given), the Potency result in assay [14], in [11] and in assay [16] was “inactive” throughout. Also, the viability (% of control) in assay [12] was 5.8%. Moreover, the viability, percent of control in assay [13] was determined as 20%. Besides, the Potency in assay [15] is 18.7 µM (active).

As for `COc1cc2c(c(OC)c1OC)-c1ccc(OC)c(=O)cc1[C@@H](NC(C)=O)CC2`, the Potency in assay [1] is 0.075 µM (active); in assay [8] it was 53.1 nM (active) and 47.3 nM (active); in [6], 335 nM (active) and 119 nM (active).

The record behind these values is PubChem BioAssay (NCATS).
